Read-out in test [1]: Transforming growth factor beta 1 (TGFb1), TGFB1 (gene 7040)
The test can be described thus: BSK_KF3CT_TGFb1: BioMAP Diversity Plus: KF3CT Assay for Transforming growth factor beta 1 (TGFb1) Biomarker Activity (AID 2283072). The note with it: primary human keratinocytes with fibroblasts; actives raise or lower the signal. An outline of the steps: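 Primary human skin cells (keratinocytes, foreskin fibroblasts) were co-cultured, exposed to test chemical and sampled at 24 h. TGF-b1 levels were measured by ELISA and fitted bidirectionally relative to DMSO.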

Read-out in test [2]: C-C motif chemokine 2 (Homo sapiens) (UniProt P13500)
The test can be described thus: BSK_KF3CT_MCP1: BioMAP Diversity Plus: KF3CT Assay for Monocyte Chemoattractant Protein 1 (MCP1/CCL2) Biomarker Activity (AID 2283073). The note with it: primary human keratinocytes with fibroblasts; actives raise or lower the signal. Summed up:
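Biomarker MCP-1 is measured by ELISA in primary human keratinocytes co-cultured with foreskin fibroblasts, 24 h after chemical treatment; DMSO serves as the negative control and activity baseline.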

Read-out in test [3]: Matrix Metallopeptidase 9 (MMP9), MMP9 (gene 4318)
The test is described as follows: BSK_KF3CT_MMP9: BioMAP Diversity Plus: KF3CT Assay for Matrix Metallopeptidase 9 (MMP9) Biomarker Activity (AID 2283074).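 As to AC50: MMP9 protein level quantified by ELISA in the co-culture.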 Particulars: primary human keratinocytes with fibroblasts; actives raise or lower the signal. An outline of the steps: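 Human keratinocyte/foreskin fibroblast co-culture; compound added; 24 h; MMP-9 by ELISA; bidirectional fit vs DMSO baseline.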

Read-out in test [4]: urokinase plasminogen activator (uPA), PLAU (gene 5328)
The test is described as follows: BSK_KF3CT_uPA: BioMAP Diversity Plus: KF3CT Assay for urokinase plasminogen activator (uPA) Biomarker Activity (AID 2283075). Particulars: primary human keratinocytes with fibroblasts; actives raise or lower the signal. An outline of the steps: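 ELISA readout of uPA, analyzed for signal gain or loss relative to DMSO, from a human primary keratinocyte–foreskin fibroblast co-culture measured 24 h after chemical treatment.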

Read-out in test [5]: CD40, CD40 (gene 958)
The test is described as follows: BSK_LPS_CD40: BioMAP Diversity Plus: LPS Assay for CD40 Biomarker Activity (AID 2283076). The note with it: primary human HUVEC with PBMC; actives raise or lower the signal. An outline of the steps: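 Using a multiplexed primary human co-culture (umbilical vein endothelium plus PBMC), CD40 was read by ELISA 24 h after dosing, with cytotoxicity tracked by sulforhodamine B staining of parallel cultures and activity fitted bidirectionally versus DMSO.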

Read-out in test [6]: E-selectin (Homo sapiens) (UniProt P16581)
The test is described as follows: BSK_LPS_Eselectin: BioMAP Diversity Plus: LPS Assay for Eselectin Biomarker Activity (AID 2283077). The note with it: primary human HUVEC with PBMC; actives raise or lower the signal. An outline of the steps: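 Dose chemical onto LPS-driven HUVEC/PBMC co-culture; after 24 h, run ELISA for E-selectin; fit up- and down-going responses relative to DMSO control.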

The nature of test [7]: BSK_LPS_SRB: Viability Assessment in the BioMAP Diversity Plus: LPS Assay (AID 2283079).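 Also: total protein by sulforhodamine B absorbance as a cytotoxicity measure; measured one day after compound addition; fitted in both directions against DMSO so loss or gain of signal counts.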 The note with it: primary human HUVEC with PBMC. An outline of the steps: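 Cytotoxicity endpoint in human endothelial–PBMC co-culture: 24 h exposure, then SRB (0.1%) staining, 560 nm read.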
Read-out in test [8]: Interleukin-1 alpha (IL1a), IL1A (gene 3552)
The test can be described thus: BSK_LPS_IL1a: BioMAP Diversity Plus: LPS Assay for Interleukin-1 alpha (IL1a) Biomarker Activity (AID 2283080). Particulars: primary human HUVEC with PBMC; actives raise or lower the signal. An outline of the steps:
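Primary human HUVEC and PBMC co-culture stimulated with LPS is dosed and harvested at 24 h. Both increases and decreases in ELISA-measured IL-1a are scored relative to DMSO.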

Read-out in test [9]: Monocyte Chemoattractant Protein-1 (MCP1), CCL2 (gene 6347)
The test can be described thus: BSK_LPS_MCP1: BioMAP Diversity Plus: LPS Assay for Monocyte Chemoattractant Protein-1 (MCP1) Biomarker Activity (AID 2283081).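 As to AC50: secreted MCP-1 protein quantified by ELISA in culture supernatant.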 The note with it: primary human HUVEC with PBMC; actives raise or lower the signal. An outline of the steps: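 Values derive from bidirectional fitting against DMSO of ELISA-measured MCP-1 in a human primary endothelial and mononuclear cell co-culture, 24 h after chemical addition under LPS activation.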

The nature of test [10]: BSK_LPS_PGE2: BioMAP Diversity Plus: LPS Assay for Prostaglandin E2 (PGE2) Biomarker Activity (AID 2283082).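 As to AC50: secreted prostaglandin E2 measured by ELISA in LPS-stimulated co-culture.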 The note with it: primary human HUVEC with PBMC; actives raise or lower the signal. Summed up:
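LPS-activated HUVEC/PBMC co-culture; cmpd dosed, 24 h; PGE2 by ELISA; bidirectional fit vs DMSO; SRB (0.1%, TCA-fixed, 560 nm) in parallel plates for overt cytotox.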

Read-out in test [11]: Macrophage colony-stimulating factor (MCSF), CSF1 (gene 1435)
The test can be described thus: BSK_LPS_MCSF: BioMAP Diversity Plus: LPS Assay for Macrophage colony-stimulating factor (MCSF) Biomarker Activity (AID 2283083). Particulars: primary human HUVEC with PBMC; actives raise or lower the signal. An outline of the steps:
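Bidirectional fit versus DMSO of ELISA-measured M-CSF in co-cultured human umbilical vein endothelial cells and PBMC, sampled 24 h after dosing.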

Read-out in test [12]: Tissue Factor, F3 (gene 2152)
The test is described as follows: BSK_LPS_TissueFactor: BioMAP Diversity Plus: LPS Assay for Tissue Factor Biomarker Activity (AID 2283084). The note with it: primary human HUVEC with PBMC; actives raise or lower the signal. An outline of the steps: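 Read-out: CD142 ELISA, 24 h. System: LPS-driven human endothelial/PBMC co-culture. Analysis: up- or down-signal fitted against DMSO.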

Read-out in test [13]: Tumor necrosis factor (Homo sapiens) (UniProt P01375)
The test is described as follows: BSK_LPS_TNFa: BioMAP Diversity Plus: LPS Assay for Tumour Necrosis Factor alpha (TNFa) Biomarker Activity (AID 2283085). Particulars: primary human HUVEC with PBMC; actives raise or lower the signal. Summed up: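 Read-out is ELISA of TNFa in primary human endothelial cell–PBMC co-cultures at 24 h after compound. Activity in either direction was fitted against DMSO.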

Read-out in test [14]: CD38, CD38 (gene 952)
The test can be described thus: BSK_SAg_CD38: BioMAP Diversity Plus: SAg Assay for CD38 Biomarker Activity (AID 2283087). The note with it: primary human HUVEC with PBMC; actives raise or lower the signal. Summed up: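 Human HUVEC plus PBMC co-culture stimulated with superantigen; CD38 measured by ELISA 24 h after chemical dosing. Fluorescence read-out, bidirectional fit against DMSO; cytotoxicity tracked in parallel by SRB and Alamar Blue.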

Read-out in test [15]: CD40, CD40 (gene 958)
The test is described as follows: BSK_SAg_CD40: BioMAP Diversity Plus: SAg Assay for CD40 Biomarker Activity (AID 2283088). The note with it: primary human HUVEC with PBMC; actives raise or lower the signal. Summed up:
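Endpoint derived by fitting increases or decreases versus DMSO controls. CD40 is detected by fluorescence ELISA in a human vascular co-culture of endothelium and PBMC at 24 h.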

Read-out in test [16]: CD69, CD69 (gene 969)
The test can be described thus: BSK_SAg_CD69: BioMAP Diversity Plus: SAg Assay for CD69 Biomarker Activity (AID 2283089).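 As to AC50: cell surface CD69 protein quantified by ELISA with fluorescence detection.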 Particulars: primary human HUVEC with PBMC; actives raise or lower the signal. An outline of the steps:
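ELISA, fluorescence read-out: CD69 on human umbilical vein endothelial cell + PBMC co-culture, 24 h post-dosing. Gain or loss of signal fitted bidirectionally against DMSO baseline.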

Read-out in test [17]: Monocyte Chemoattractant Protein-1 (MCP1), CCL2 (gene 6347)
The test is described as follows: BSK_SAg_MCP1: BioMAP Diversity Plus: SAg Assay for Monocyte Chemoattractant Protein-1 (MCP1) Biomarker Activity (AID 2283090). Particulars: primary human HUVEC with PBMC; actives raise or lower the signal. An outline of the steps:
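MCP-1 levels in the endothelial–PBMC SAg co-culture were quantified by ELISA at 24 h post-dosing; both increases and decreases versus DMSO scored. Cytotoxicity monitored by SRB total protein in parallel cultures.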

Read-out in test [18]: E-selectin (Homo sapiens) (UniProt P16581)
The test can be described thus: BSK_SAg_Eselectin: BioMAP Diversity Plus: SAg Assay for Eselectin Biomarker Activity (AID 2283091). The note with it: primary human HUVEC with PBMC; actives raise or lower the signal. Summed up:
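Endpoint values derive from bidirectional fitting relative to DMSO, using ELISA-measured E-selectin in a human vascular co-culture (umbilical vein endothelium plus PBMC) sampled 24 h after dosing.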

Read-out in test [19]: Vascular cell adhesion molecule 1 (VCAM1), VCAM1 (gene 7412)
The test can be described thus: BSK_LPS_VCAM1: BioMAP Diversity Plus: LPS Assay for Vascular cell adhesion molecule 1 (VCAM1) Biomarker Activity (AID 2283086). The note with it: primary human HUVEC with PBMC; actives raise or lower the signal. An outline of the steps: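 HUVEC + PBMC co-culture, LPS system; compound 24 h; VCAM-1 by ELISA; bidirectional fit vs DMSO control; parallel SRB (0.1%, TCA-fixed, 560 nm) for cytotoxicity.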

Active and inactive are the calls of the source. The calls were made as follows: active = hit-call score of the fitted dose curve at least 0.9, where 1 is the maximum; inactive = score below 0.9.

Tumor necrosis factor (Homo sapiens), sequence (P01375 whole entry, looked up): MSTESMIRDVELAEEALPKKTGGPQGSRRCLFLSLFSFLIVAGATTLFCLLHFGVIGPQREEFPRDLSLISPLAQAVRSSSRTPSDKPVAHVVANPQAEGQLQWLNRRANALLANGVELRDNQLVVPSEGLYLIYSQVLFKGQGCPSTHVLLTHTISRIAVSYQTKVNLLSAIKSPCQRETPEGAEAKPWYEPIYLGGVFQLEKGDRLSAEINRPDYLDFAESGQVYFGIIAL
E-selectin (Homo sapiens), sequence (P16581 whole entry, looked up): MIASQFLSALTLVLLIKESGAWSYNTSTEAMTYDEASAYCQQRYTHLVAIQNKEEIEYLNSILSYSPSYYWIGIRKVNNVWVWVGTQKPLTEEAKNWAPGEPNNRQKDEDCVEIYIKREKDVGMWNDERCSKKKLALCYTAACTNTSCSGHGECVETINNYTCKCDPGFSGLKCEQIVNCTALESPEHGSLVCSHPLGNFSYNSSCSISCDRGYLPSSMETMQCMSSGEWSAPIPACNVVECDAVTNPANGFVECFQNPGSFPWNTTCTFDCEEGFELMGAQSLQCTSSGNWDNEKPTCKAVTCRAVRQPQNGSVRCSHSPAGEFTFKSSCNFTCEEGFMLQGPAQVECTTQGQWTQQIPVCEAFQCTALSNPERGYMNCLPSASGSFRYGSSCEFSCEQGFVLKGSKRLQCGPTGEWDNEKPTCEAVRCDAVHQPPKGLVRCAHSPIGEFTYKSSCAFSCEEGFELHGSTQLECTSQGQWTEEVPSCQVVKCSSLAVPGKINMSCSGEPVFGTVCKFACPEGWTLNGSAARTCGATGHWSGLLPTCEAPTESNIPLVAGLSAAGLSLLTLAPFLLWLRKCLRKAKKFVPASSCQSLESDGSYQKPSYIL

The AC50 is the concentration at which the activity in the assay is half-maximal. For the compound `CC#C[C@]1(O)CC[C@H]2[C@@H]3CCC4=CC(=O)CCC4=C3[C@@H](c3ccc(N(C)C)cc3)C[C@@]21C`, the result in [1], in test [4], in test [10], in [12] and in test [13] was inactive. In addition, the AC50 in test [2] is 34.2 µM (active); in test [3], 24.1 µM (active); in [5], 33.8 µM (active); in test [6], 30.5 µM (active); in test [7] it was 27.9 µM (active); in test [8], 31.3 µM (active). In addition, the AC50 was 31.5 µM (active) in test [9]; 12.1 µM (active) in test [11]; 36.6 µM (active) in test [14]; 31.2 µM (active) in test [15]; 31.9 µM (active) in test [16]; 31.7 µM (active) in test [17]. The AC50 in test [18] is 33.4 µM (active).
As for `N#C[C@@H]1CC(F)(F)CN1C(=O)CNC1CC2CCC(C1)N2c1ncccn1` (some centres not stated), the result in [1], in [2], in test [3], in [4], in [6] and in [7] was inactive. In addition, the outcome in [8], in test [9], in test [12], in [13] and in test [19] was inactive. For the same compound, the AC50 was 4.2 µM (active) in [5]; 0.939 µM (active) in test [10]; 2.33 µM (active) in test [11]; 4.4 µM (active) in test [14]; 4.8 µM (active) in test [15]; 4.59 µM (active) in [16]. Besides, the AC50 in test [17] was 6.57 µM (active).
Consider `COCC(C)O` (configuration not stated), for which the result in test [1], in test [2], in [3], in [4], in test [5] and in test [6] was inactive. Further, the outcome in test [7], in test [8], in test [9], in test [10], in test [11] and in test [12] was inactive. The result in test [13], in test [19], in [14], in [15], in test [16] and in test [17] was inactive. The outcome in test [18] was inactive.
In the case of `CCc1ccc(CCOc2ccc(CC3SC(=O)NC3=O)cc2)nc1` (configuration not stated), the result in [1], in test [2], in test [3], in test [4], in test [5] and in [6] was inactive. In addition, the outcome in test [7], in [8], in [9], in test [10], in test [11] and in test [12] was inactive. The outcome in [13], in test [19], in test [14], in test [15], in test [16] and in test [17] was inactive. For the same compound, in test [18], the result was inactive.
As for `CC(C)(C)c1cc(C(C)(C)C)c(O)c(C(C)(C)C)c1`, the result in test [1], in test [2], in test [4], in test [5], in test [6] and in test [7] was inactive. For the same compound, the result in test [8], in test [9], in test [10], in test [11], in [13] and in [19] was inactive. In addition, the outcome in test [14], in [15], in test [16], in test [17] and in test [18] was inactive. In addition, the AC50 was 36.2 µM (active) in test [3] and 20 µM (active) in test [12].
With `CCCCCCCCCCCCCC[N+](C)(C)C`, the half-maximal activity concentration (AC50) in test [1] is 0.925 µM (active); in [2], 8.89 µM (active); in [3] it was 3.52 µM (active); in [4] it was 4.33 µM (active); in test [5], 4.57 µM (active); in test [6], 10 µM (active). Moreover, the AC50 in [7] was 5.37 µM (active); in test [8] it was 1.76 µM (active); in test [9], 5.01 µM (active); in test [11], 5.39 µM (active); in [12], 5.28 µM (active); in [13] it was 11 µM (active). Further, the AC50 in test [19] was 5.64 µM (active); in [14] it was 3.24 µM (active); in test [15], 2.15 µM (active); in test [16] it was 2.53 µM (active); in [17] it was 3.66 µM (active); in test [18] it was 3.2 µM (active). Moreover, the outcome in test [10] was inactive.

(Values after PubChem BioAssay (EPA / NIEHS).)
